Source: PubChem BioAssay (National Center for Advancing Translational Sciences (NCATS))
In the library only some 22% were active in any assay of this set; here they are far more common.
Pf growth 48h: inhibits P. falciparum growth in the first generation, 48 h; P. falciparum luciferase growth in erythrocytes, 48 h; Potency, µM (doses to about 28.7 µM), without a hit: at the highest dose activity change, negative = inhibition, hits mostly inhibitors; hit rate 5.9% among 310,000; AID 504832; also: potency is read from the fitted curve at half-maximal effect; % is scaled to controls: 0 for no effect and ±100 for the full control effect
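Compounds are pin-transferred into medium, infected erythrocytes (2% hematocrit, 0.1% parasitemia final) are added, and plates sit one parasite generation at 37 C in 5% CO2. Detection reagent is then added and luminescence measured.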
Cycloheximide cs: counter-screen hit for Shiga toxin inhibitors, cycloheximide; max response, %; AID 2314; hit rate 12% among 300,000; cell reporter, cycloheximide protein synthesis inhibition counterscreen; in the data active = max response mostly above about 13%, no sharp cut-off; inactive = mostly below about 14%; also: read at 38.3 µM for the half of the compounds with a filed dose; 0% is about no effect
Pf growth 96h: P. falciparum growth inhibition at 96 hours | hit rate 6.9% among 320,000 | P. falciparum luciferase reporter growth, 96 h | Potency, µM (doses to about 28.7 µM), inactives show top-dose activity change, negative = inhibition, actives largely listed as inhibitors; also: potency is read from the fitted curve at half-maximal effect; % is scaled to controls: 0 for no effect and ±100 for the full control effect
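Luminescence readout: decreased luciferase signal marks inhibited growth of reporter-expressing P. falciparum in infected red cells (2% hematocrit, 0.05% parasitemia final), exposed to compound two generations (96 h, 37 C, 5% CO2).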
Shiga inhibitor: Shiga toxin inhibition; hit rate 9.2% among 290,000; inhibition, % at 38.7 µM; Vero cells, Shiga toxin protein synthesis inhibition reporter; AID 2315; in the data active = inhibition mostly above about 28%, no sharp cut-off; inactive = mostly below about 43%; also: 0% is about no effect
LmPK inh: LmPK (Leishmania mexicana) enzyme inhibition; hit rate 0.37% among 290,000; Potency, µM (top dose mostly 57.5 µM), without a hit: at the top dose activity change, negative = inhibition, actives largely listed as inhibitors; AID 1721; purified LmPK, Kinase-Glo ATP luminescence, 1 h; also: potency is read from the fitted curve at half-maximal effect; % is scaled to controls: 0 for no effect and ±100 for the full control effect
Target sequence (Q27686 whole entry, looked up): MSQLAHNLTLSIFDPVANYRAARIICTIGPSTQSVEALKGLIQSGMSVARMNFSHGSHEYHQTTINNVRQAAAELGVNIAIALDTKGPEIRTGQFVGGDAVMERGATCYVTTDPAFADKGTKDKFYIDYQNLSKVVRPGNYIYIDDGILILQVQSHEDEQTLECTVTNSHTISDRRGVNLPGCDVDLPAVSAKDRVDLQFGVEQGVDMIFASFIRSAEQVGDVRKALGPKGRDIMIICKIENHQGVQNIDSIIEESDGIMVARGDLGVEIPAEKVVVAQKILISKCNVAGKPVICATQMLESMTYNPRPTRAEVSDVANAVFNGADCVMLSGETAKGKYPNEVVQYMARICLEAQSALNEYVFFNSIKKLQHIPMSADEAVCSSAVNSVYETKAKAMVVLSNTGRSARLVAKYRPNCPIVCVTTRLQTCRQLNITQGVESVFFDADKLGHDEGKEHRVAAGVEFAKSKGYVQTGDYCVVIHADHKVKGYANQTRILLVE
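Purified LmPK (0.1 nM) converted ADP (0.1 mM) to ATP with PEP (0.5 mM) in imidazole buffer pH 7.2 with KCl and MgCl2, 1 h at room temperature. ATP was read by Kinase-Glo luminescence; data normalized to uninhibited and no-enzyme controls.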
* hit, by the source's call; i = inactive; ? = inconclusive; . = no result shown; [ ] = remark or other dose. Unless noted, calls follow the shape of the dose curve; as a rule, active = well fitted inhibition curve with a large enough effect; inconclusive = small, poorly fitted or top-dose-only effect, or another doubt; inactive = no such curve, though single readings can be large or run the other way.

SMILES	Pf growth 48h	Cycloheximide cs	Pf growth 96h	Shiga inhibitor	LmPK inh
O=c1[nH]c(COc2ccc(Br)cc2Cl)nc2ccccc12	31.2%	37.3*	-17.6%	104.3*	1.2%
Nc1sc(-c2ccccc2)cc1C(=O)N/N=C/c1ccc(Cl)cc1	-14.5%	8.9	19.4%	34.0*	1.8%
CCOC(=O)c1csc(N)c1-c1ccc([N+](=O)[O-])cc1	-21.8%	-1.6	-16.8%	-17.3	7.3%
Cc1ccc(N=C2NC(=O)/C(=C\c3ccc(C)s3)S2)cc1	?	-0.4	1.65µM*	6.6	-1.5%
Clc1ccc2nc(COc3ccccc3)[nH]c2c1	69.3%	33.7*	-4.1%	.	4.9%
CC(Sc1nnc2ccccn12)C(=O)Nc1ccc2c(c1)OCO2 (configuration not stated)	22.1%	13.6	24.5%	22.9	-1.9%
Cc1ccc(N2CCN(/N=C/c3sccc3C)CC2)cc1	23.3%	12.1*	39.9%	10.0	10.3%
O=C(Nc1ccncc1)c1cccc(S(=O)(=O)N2CCc3ccccc32)c1	10.4µM*	.	?	.	.
Nn1c(SCC(=O)Nc2ccccc2F)nnc1C1CCCCC1	23.9%	-1.3	22.5%	6.7	4.6%
Nc1c(C(=O)Nc2ccccc2)sc2nc(-c3cccnc3)ccc12	29.2%	49.0*	31.7%	70.2*	2.4%
COc1ccc(CN2C(=O)C(Cc3ccccc3)Nc3ncnc(N4CCN(c5ccccc5)CC4)c32)cc1 (configuration not stated)	2.62µM*	.	6.57µM*	.	.
COc1cccc(/C=C2\SC(=O)N(CCC(=O)NC3CCS(=O)(=O)C3)C2=O)c1 (configuration not stated)	-3.0%	-3.8	9.28µM*	28.0	-5.2%
CCN(CC)c1nc(-c2ccc(C(=O)NN)cc2)nc(-c2ccc(C(=O)NN)cc2)n1	.	-2.2	?	-4.0	-4.4%
CCN1CCN(C(=O)C(C)Nc2ccc(OC)cc2OC)CC1 (configuration not stated)	?	-1.5	0.0%	0.8	9.1%
COc1ccc(OCC(=O)OCC(=O)Nc2ccc3[nH]c(=O)[nH]c3c2)cc1	5.5%	.	5.0%	.	.
COc1cc2c(cc1NC(=O)COC(=O)[C@@H](NS(=O)(=O)c1cccc(Cl)c1)C(C)C)oc1ccccc12	54.4%	12.7*	76.4%	23.4	5.5%
O=C(N/N=C/c1ccc(Br)o1)c1ccc2c(c1)OCCO2	56.8%	57.4*	8.2%	100.8*	-6.5%
O=C(/C=C/c1ccc(O)c(O)c1)c1ccc(S(=O)(=O)N2CCCCCC2)cc1	18.6%	-1.3	2.8%	31.0	3.8%
O=C1CCCN2N=C(SCC(=O)Nc3ccc(F)cc3F)SC2=N1	-8.6%	1.6	-15.5%	-6.3	5.3%
O=C(CNc1ccc(Br)cc1)Nc1ccc(S(=O)(=O)N2CCCC2)cc1	9.28µM*	.	11.7µM*	.	.
CCCCN(C(=O)C1CCCC1)c1c(N)n(CCC)c(=O)[nH]c1=O	-6.6%	.	2.3%	.	.
COCc1cc(=O)[nH]c(N2CCN(Cc3ccc4c(c3)OCO4)CC2)n1	.	-3.5	17.9%	-2.3	-8.7%
Cc1ccc(Cl)cc1N1CCN(C(=O)CCS(=O)(=O)c2cccc3nonc23)CC1	?	2.7	11.7µM*	11.4	7.5%
Cc1cccc(CN2CCCC(C(=O)N3CCc4ccccc4C3)C2)c1 (configuration not stated)	.	-6.3	?	-13.5	0.1%
Cc1cc(NC(=O)CCCN2C(=O)c3cccnc3C2=O)no1	22.0%	-2.9	11.7µM*	-5.7	1.8%
SMILES	Pf growth 48h	Cycloheximide cs	Pf growth 96h	Shiga inhibitor	LmPK inh
CC(=O)N1CCc2c(sc(NC(=O)C3CCN(S(=O)(=O)c4cccs4)CC3)c2C(N)=O)C1	11.7µM*	.	?	.	.
Clc1ccc(C2=NCCN2)cc1	-29.2%	-2.2	1.4%	5.3	-3.3%
COc1cc(CNCCCCO)ccc1OCc1ccccc1F	42.2%	18.1*	22.4%	57.5*	0.7%
CC(C)Oc1ccc(C(=O)NC(=S)N2CCOCC2)cc1	15.9%	31.6*	?	45.0*	1.5%
O=C(Nc1ccc(S(=O)(=O)Nc2ccc(Cl)cc2)cc1)C1CCCO1 (configuration not stated)	-2.8%	-2.4	.	-11.0	2.5%
Clc1ccc(-c2cn3cc(Br)ccc3n2)cc1Cl	57.8%	51.5*	-68.3%	102.9*	-13.2%
Clc1ccccc1-c1nnc2sc(-c3cccs3)nn12	?	1.1	.	2.5	2.3%
CCn1cc(C2=NC(CC(C)C)CO2)c2ccccc21 (configuration not stated)	-21.9%	22.2*	-13.1%	51.1	-2.1%
COC(=O)c1ccc(NC(=O)c2cc[n+]([O-])cc2)cc1	?	-1.8	11.7%	.	2.2%
Cc1cc(C)c2[nH]c(=O)c(C(c3nnnn3Cc3ccc4c(c3)OCO4)N3CCCCC3)cc2c1 (configuration not stated)	-14.7%	-0.3	-3.4%	-16.5	1.0%
CCN(CC)CCN(C)C(=O)CCc1nnc(-c2ccc(C)s2)o1	50.2%	21.8*	?	34.4*	-1.5%
c1ccc(N2CCOCCOCCOCCOCC2)cc1	-2.8%	2.0	33.2%	3.9	3.3%
c1ccc(C(Cc2nc(-c3ccncc3)no2)c2ccccc2)cc1	7.38µM*	-2.0	-1.0%	-4.9	6.3%
CC(=O)OCC(NC(=O)C(Cc1ccccc1)NC(=O)OC(C)(C)C)C1OC(n2cc(C)c(=O)[nH]c2=O)C(OC(C)=O)C1OC(C)=O (configuration not stated)	.	11.2	.	-14.1	.
CCn1cc(C(=O)NCc2ccc3c(c2)OCO3)c(=O)c2cc(S(=O)(=O)N(C)C)ccc21	11.7µM*	3.0	?	-8.7	1.6%
N#Cc1ccc2c(c1)C[C@]1(c3ccsc3)Oc3c(c(=O)oc4ccc(F)cc34)C2O1	1.51µM*	-4.2	73.3%[5.75 µM]	i	-0.4%[11.5 µM]
O=C(CCN1C(=O)C2CCCCC2C1=O)N1CCN(S(=O)(=O)c2c(F)cccc2F)CC1 (configuration not stated)	-13.1%	.	-13.2%	.	.
COC(=O)c1cc(Cl)c(NC(=O)C(C)C)cc1OC	4.2%	-2.2	?	-3.7	-0.2%
Cc1ccc(N(C(=O)c2snc(C(N)=O)c2N)C(C(=O)NC2CCCC2)c2ccncc2)cc1 (configuration not stated)	?	10.6	17.8%	2.5	0.7%
COc1ccc2nc(-c3ccccc3)nc(SCC(=O)NCC3CCCO3)c2c1 (configuration not stated)	?	-1.5	65.5%	-2.6	0.4%
Cc1nc(NC(=O)c2ccc(Cl)cc2)sc1-c1csc(Nc2cccc(F)c2)n1	13.1µM*	23.8*	2.62µM*	109.2	-3.3%
CCn1cc(C(=O)NCc2ccccc2OC)c(=O)c2cc(S(=O)(=O)N(C)C)ccc21	?	3.4	10.4µM*	-7.1	-1.4%
O=C(Cn1cnc2c(nnn2Cc2ccc(F)cc2)c1=O)NCc1ccco1	-7.0%	-1.6	?	12.1	1.2%
COCC(C)N1CCC(Oc2ccc(C(=O)NCc3ccccn3)cc2)CC1 (configuration not stated)	11.1%	1.3	11.7µM*	-13.8	0.9%
Cc1ccnc(NC(=O)CCC(=O)N(CC(=O)NCCc2ccccc2)c2ccccc2F)c1	-6.0%	-12.1	-3.7%	-6.8	-0.4%
COc1cc(Cl)ccc1OCc1cc(C(=O)NC2CCc3ccccc32)no1 (configuration not stated)	-3.3%	3.3	26.7%	13.6	6.6%
Cc1cc(C)c(NC(=S)N(CCCN2CCN(C)CC2)Cc2cccs2)c(C)c1	-30.0%	0.8	10.4µM*	-14.7	11.5%
Cc1nnc(NC(=O)CSCc2cc(=O)c3ccccc3[nH]2)s1	-22.6%	.	-0.7%	.	.
COC(=O)CCC(=O)N1CCC(CCC(=O)NCc2ccc(F)cc2)CC1	-5.8%	-1.9	5.22µM*	-7.8	-10.7%
